99 compounds from PubChem BioAssay AID430 (Sanford-Burnham Center for Chemical Genomics, 2006) can be followed below.

The structures appear in SMILES notation. Screen size: about 63,000 compounds; about 1,100 (1.7%) were called active. Only a selection was taken, and actives are over-represented in it overall. Potency and affinity values are given separately. Unmarked numbers belong to inactive results. Cut-off read from the data, not from the text of the source: active = cytotoxicity above about 50%; inactive = the rest.

A short description of this assay: HPDE-C7 pancreatic duct cell viability loss – fluorescence, HTS (AID 430).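 Note: cells exposed to compound for 48 hours before viability readout; 0% = vehicle and 100% = reference cytotoxic drug.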 The note with it: HPDE-C7 pancreatic duct cells viability, at 10 µM, active compounds read high.
In the case of `CC(=O)OCC(=O)NCc1ccc2c(c1)OCO2`, the cytotoxicity was -32.4%. Take `CCOC(=O)c1sc2nc(NC(=O)C3CC3)sc2c1C`: the cytotoxicity is 16%. The same measure for `CCOC(=O)Cn1c(-c2nonc2NC(=O)c2ccccc2F)nc2ccccc21`: 41.5%; for `Clc1ccc(OCc2nc(-c3ccccn3)n[nH]2)cc1`: 42.3%; for `COc1cc(OC)nc(NC(=O)COC(=O)C2CCCCC2)n1`: 8.7%. On to `CCCn1c(SCC(=O)Nc2cccc(C)n2)nnc1-c1ccco1`, for which the cytotoxicity is -2%. As to `C=C1[C@@H](C)C2[C@H](Cc3ccccc3)NC(=O)[C@]23OC(=O)CC[C@H](O)CCC[C@H](C)C/C=C/[C@H]3[C@@H]1O` (some centres undefined), the cytotoxicity was 67.8% (active). In the case of `CCOC(=O)CSc1nc2cc(C(=O)N3CCC(C(N)=O)CC3)ccc2c(=O)n1-c1ccccc1`, the cytotoxicity was -8.3%. Take `CCC(C)Nc1nc(-c2cccc(OC)c2O)nc2ccccc12` (centres undefined): the cytotoxicity was 107% (active). For the compound `Cc1oc2ccc(OC(=O)N3CCOCC3)cc2c1C(=O)OC(C)C`, the cytotoxicity is -25.5%. Regarding `COc1ccccc1C(=O)Nc1nc2ccc(S(C)(=O)=O)cc2s1`, the cytotoxicity was 2.7%. `COc1ccc(OC)c(C2CC(=O)NC(SC)=C2C#N)c1` (centres undefined): the cytotoxicity was -2.9%.

With `O=C(NCc1cccnc1)c1ccc(COc2ccccc2Br)o1`, the cytotoxicity is 13.1%.

In the case of `Cc1ccc(-c2nc3ccccc3o2)cc1NC(=O)c1ccc2c(c1)OCO2`, the cytotoxicity is -10%. Take `Cc1ccc(NC(=O)c2cnn(-c3ccccc3)c2NC(=O)c2ccco2)cc1C`: the cytotoxicity is 1.7%. Take `Cc1cccc(OCC(O)Cn2c(-n3nc(C)cc3C)nc3c2c(=O)[nH]c(=O)n3C)c1` (centres undefined): the cytotoxicity is -2.9%. As to `Cc1ccc2c(c1)[nH]c1c(N3CCN(Cc4ccc5c(c4)OCO5)CC3)ncnc12`, the cytotoxicity is -17.1%. In the case of `Cc1cccc(C(C)(C)C)c1OCCn1ccnc1`, the cytotoxicity was 8.6%. On to `Cc1ccc(C(C(=O)NC2CCCCC2)N(Cc2cccnc2)C(=O)C2COc3ccccc3O2)o1` (centres undefined), for which the cytotoxicity was -11.7%. The result for `Cc1noc(C)c1S(=O)(=O)NC1CCN(Cc2ccccc2)CC1` reads 1.4%; that for `CN(CCC#N)S(=O)(=O)c1ccc2c(c1)c(=O)n(C)c(=O)n2C`, -12.5%; that for `OCCN1CCN(c2nc(-c3ccccc3)c3cc(Cl)ccc3n2)CC1`, 67.2% (active).

`COc1cc(S(=O)(=O)N(Cc2cccnc2)Cc2ccco2)ccc1-n1cnnn1`: the cytotoxicity was -4.3%. Consider `Cc1nnc(SCc2ccccc2Cl)n1CC1CCCO1` (centres undefined), for which the cytotoxicity is -11.9%. As to `COc1ccc(NC(=O)CSc2nnc(-c3ccccc3C)n2N)cc1OC`, the cytotoxicity is -3.3%. The result for `O=C(CSc1nc2cc(Cl)ccc2s1)N1CCN(C(=O)c2ccco2)CC1` reads -2.2%; that for `Cn1c(=O)c(C(=O)NC2CCCCCCC2)c(O)c2ccccc21`, 9.6%. The result for `CCOC(=O)c1c(N)n[nH]c1-c1ccc(OC)cc1` reads 2.4%. As for `Cc1ccc(/C=c2\sc3nc(-c4ccccc4Br)nn3c2=O)o1`, the cytotoxicity is 2.6%. The same measure for `COc1ccc(OC)c(-c2cc(C(=O)NCCCn3ccnc3)no2)c1`: 32.2%; for `COc1ccc(S(=O)(=O)C(C#N)c2nc3ccccc3nc2N2CCCC(C)C2)cc1` (centres undefined): 61.7% (active); for `CCCC(=O)Nc1nc2ccc3nc(C)sc3c2s1`: 9.8%.

For the compound `O=C(c1ccc(COc2ccc(Cl)cc2)o1)N1CCN(Cc2ccc3c(c2)OCO3)CC1`, the cytotoxicity was 69.1% (active). `c1ccc(Cn2ncc3c(NCc4ccco4)ncnc32)cc1`: the cytotoxicity was 8.9%. Turning to `CCOC(=O)CC(=O)CSc1nc2c(cc1C#N)CCCCC2`, the cytotoxicity was -5.9%. Turning to `CCN(CC)S(=O)(=O)c1ccc(NC(=O)CSc2nnc(-c3ccc(F)cc3)o2)cc1`, the cytotoxicity is -7.7%. For `CCN(CC)S(=O)(=O)c1ccc2c(c1)nc(SCC(=O)NC1CC1)n2-c1ccccc1OC`, the cytotoxicity was 3.8%.

In the case of `CC(Sc1nnc(Cn2c(=O)sc3ccccc32)n1C)c1ccccc1` (centres undefined), the cytotoxicity was -13.8%. With `COc1ccc(-c2cc3ccccc3n2CC(O)CNC(CO)(CO)CO)cc1` (centres undefined), the cytotoxicity was 6.1%. Take `COc1ccc2c(c1)c(C(O)CN1CCC3(CC1)OCCO3)c(C)n2C` (centres undefined): the cytotoxicity is 9%. With `COc1ccc(S(=O)(=O)Cc2ccc(C(=O)N3CCN(c4ccccc4F)CC3)o2)cc1`, the cytotoxicity is -21.7%. As to `COc1ccc(-c2nnc3sc(-c4ccccn4)nn23)cc1`, the cytotoxicity is -5.5%. Regarding `CCOC(=O)c1ccc(NC(=O)C23CCC(C)(C(=O)O2)C3(C)C)cc1` (centres undefined), the cytotoxicity is -7.6%. As to `Cc1cc(=O)[nH]c(SCCOc2cccc(C(F)(F)F)c2)n1`, the cytotoxicity was -4.8%. In the case of `Nn1c(Nc2ccccc2)nc2sc3c(c2c1=O)CCC3`, the cytotoxicity was 57.6% (active). Turning to `Oc1ccccc1-c1nc(NCc2ccco2)c2ccccc2n1`, the cytotoxicity was 0.8%.

Turning to `C/C=C(/C(=C/C)c1ccc(O)cc1)c1ccc(O)cc1`, the cytotoxicity was 106% (active). Take `CCn1c(C2CC(=O)N(Cc3ccccc3)C2)nc2ccccc21` (centres undefined): the cytotoxicity is -14.7%. The same measure for `COc1ccc2c(c1)Sc1ccccc1N2CCN(C)C`: 12.2%; for `CCCOc1ccc2ccccc2c1/C=N/n1c(C)nnc1-n1nc(C)cc1C`: 41.9%; for `COc1ccc(-c2nc(CS(=O)CC(=O)NCc3ccco3)c(C)o2)cc1OC` (centres undefined): 2.9%. Take `Nc1c(Nc2ccccc2)c2ccccc2oc1=O`: the cytotoxicity is -3.7%. `CC(C)NC(=O)CN(C)S(=O)(=O)c1ccc(F)cc1`: the cytotoxicity was 1.5%. Turning to `c1ccc2nc3c(nc2c1)sc1nc2ccccc2n13`, the cytotoxicity is -6.8%. The same measure for `CSc1ccc(NC(=O)CC(C)=O)cc1`: -11.5%. `COCCCN1C(=O)c2[nH]nc(-c3ccccc3O)c2C1c1ccc(Cl)cc1` (centres undefined): the cytotoxicity is 67.3% (active).

`Cc1nn2c(N3CCN(C(=O)c4ccco4)CC3)cc(C(C)(C)C)nc2c1-c1ccccc1`: the cytotoxicity was 75.8% (active). Take `CC(C)Oc1ccc(NC(=O)Oc2ccccc2)cc1`: the cytotoxicity is 4.8%. As for `COc1cccc(-c2nnc(NC(=O)c3ccccc3Br)o2)c1`, the cytotoxicity is 22.6%.

For the compound `Cn1c(NCc2ccco2)nc2c1c(=O)n(Cc1ccc(Cl)c(Cl)c1)c(=O)n2C`, the cytotoxicity is 8%. The result for `Nc1nc(-c2ccccc2Br)cs1` reads 11.7%; that for `COc1cc(NC(=O)c2ccc(COc3ccccc3Br)o2)cc(OC)c1OC`, 56.6% (active). On to `CN1CCN(C2=C(Cl)C(=O)N(C3CCCCC3)C2=O)CC1`, for which the cytotoxicity is -8%.

For `Cc1cc(Nc2nc3ccccc3[nH]c2=O)n(-c2ccccc2)n1`, the cytotoxicity was 8%. For the compound `CCOc1nc(-c2ccccc2)ccc1-c1noc(-c2ccncc2)n1`, the cytotoxicity was 5.2%. For the compound `COc1ccc(NC2=CC(=O)CC(C)(C)C2)cc1OC`, the cytotoxicity was -19.2%.

Take `CN(C)c1ccc(C(=O)Nc2nnc(-c3ccc(Cl)cc3)o2)cc1`: the cytotoxicity was 31.7%. Regarding `CCOC(=O)C1CCCN(CC(=O)Nc2c(C(=O)OC)[nH]c3ccc(C)cc23)C1` (centres undefined), the cytotoxicity was -8.3%. The same measure for `COCCN1C=C(C(=O)OC)C(c2ccc(OC)c(OC)c2)C(C(=O)OC)=C1`: -14.4%; for `CCOCCCNC(=O)Cn1ncc2c(=O)oc3ccccc3c21`: -3.8%. Turning to `COc1ccccc1NC(=O)C1=C(C)NC(SCC(=O)c2ccc(C)cc2)=C(C#N)C1c1ccco1` (centres undefined), the cytotoxicity was 36.6%. Consider `CCOC(=O)c1[nH]c2ccc(F)cc2c1NC(=O)C(C)N1CCc2cc(OC)c(OC)cc2C1` (centres undefined), for which the cytotoxicity was 58.6% (active). The same measure for `O=C(NCc1ccc(F)cc1)c1ccc(CS(=O)(=O)Cc2ccccc2F)o1`: -13.3%. The same measure for `COc1ccc(OC)c(CC(NC(C)=O)C(=O)NC2CCN(c3nc(C)cc(C)c3C#N)CC2)c1` (centres undefined): -6.9%. Turning to `CCOCc1nnc(NC(=O)CSCc2ccccc2)s1`, the cytotoxicity was -3.4%.

For the compound `CCCc1cc(=O)[nH]c(SC(CC)C(=O)Nc2ccccc2C#N)n1` (centres undefined), the cytotoxicity is -23.8%.

On to `CCCCNS(=O)(=O)c1ccc2nc(SCC(=O)Nc3sccc3C#N)[nH]c2c1`, for which the cytotoxicity is 88.6% (active). The result for `Nc1c(S(=O)(=O)c2cccc(Cl)c2)c2nc3ccccc3nc2n1CCN1CCOCC1` reads -2%. Consider `COc1ccc(C(=O)CSc2nnc(-c3ccccn3)n2Cc2ccco2)cc1`, for which the cytotoxicity is -5%. The same measure for `COCCn1nnnc1C(c1ccc(OC)cc1OC)N1CCN(c2ccccc2)CC1` (centres undefined): -2%; for `COc1ccccc1NC(=O)Nn1cnnc1`: -17.6%. For the compound `Cn1c(=O)c2c(nc(N3CCCCCC3)n2CC(O)COc2ccccc2)n(C)c1=O` (centres undefined), the cytotoxicity is 3.5%.

With `CCCN(C(=O)CSc1nnc(-c2ccoc2C)n1N)C1CCS(=O)(=O)C1` (centres undefined), the cytotoxicity is 6.4%. For `O=C(CSc1nc2ccccc2c(=O)n1Cc1ccco1)NCc1ccccc1`, the cytotoxicity was 58.8% (active).

`COCC(C)NC(=O)c1cc(-c2ccc(OC)c(OC)c2)on1` (centres undefined): the cytotoxicity was -3%.

Regarding `Cn1c(OCc2cccnc2)nc2c1c(=O)n(Cc1ccc(Cl)cc1)c(=O)n2C`, the cytotoxicity is 44%. Regarding `COc1cc(-c2nnc3sc(-c4ccncc4)nn23)cc(OC)c1OC`, the cytotoxicity was -12.2%. As to `O=C(Cc1cccs1)Nc1nc2ccccc2s1`, the cytotoxicity was 0.1%. With `Cn1c(=O)c(-c2ccccc2)nn2c3ccccc3nc12`, the cytotoxicity is -4.7%.

Consider `CCOC(=O)CSc1nc2ccccc2c(=O)n1CCCCCC(=O)NCc1ccco1`, for which the cytotoxicity is -23.3%.

As for `CN(c1nc(-c2ccccc2)cs1)C1CCS(=O)(=O)C1` (centres undefined), the cytotoxicity is 4.5%.

Consider `COC(=O)c1ccccc1Nc1ccccc1`, for which the cytotoxicity was -2.7%.

In the case of `O=C(c1ccccc1)c1coc2ccc(O)c(Cl)c12`, the cytotoxicity is -4.8%. As for `COc1cc(-c2nnc(COc3ccc4cc(Br)ccc4c3)o2)cc(OC)c1OC`, the cytotoxicity is 78.6% (active). For the compound `CCOC(=O)CSc1nc(N)cc(=O)[nH]1`, the cytotoxicity is -12%. Regarding `CC(C)NC(=O)c1ccccc1NC(=O)CCS(=O)(=O)Cc1ccccc1`, the cytotoxicity is -16.4%. As to `CCOc1cccc(C(=O)Nc2cccc(-c3nc4ncccc4o3)c2C)c1`, the cytotoxicity is 4.2%. As to `O=C(CSc1nc2ccccc2s1)NC(=O)NCc1ccco1`, the cytotoxicity was 82.9% (active).

Consider `C=CCn1c(SC(CCO)C(=O)NCc2ccco2)nc2sc3c(c2c1=O)CCC3` (centres undefined), for which the cytotoxicity was 6.3%.
